Among the data in PubChem BioAssay (NCI) are growth values, retold here.

Where “and” joins values, the source holds several entries; their conditions need not be identical. Identical values can stand only once. This is part of a sample that, as a whole, favours compounds with a hit. Of some 83,000 tested, about 20% had one in any assay.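 Step 1: grow cells in 96-well plates. Step 2: add test compound at a single concentration. Step 3: incubate 48 h. Step 4: record percent growth.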 Calls of active or inactive are those of the source. How the source made its calls: active means growth percent below 10; inactive means the rest.

Holding throughout (assay): NCI-60 one-dose screen, 48 h (100 = growth as untreated, 0 = no growth, -100 = all killed)
Conditions in all cases: 10 µM unless noted

Experiment [1] deals with UACC-62 melanoma.
Experiment [2] relates to HT29 colon.
Experiment [3] deals with SNB-75 CNS.
Experiment [4] relates to SNB-19 CNS.
Experiment [5] concerns U251 CNS.
For experiment [6], the system named is PC-3 prostate.
For experiment [7], the system named is SK-MEL-5 melanoma.
The subject of experiment [8] is LOX IMVI melanoma.
Experiment [9] relates to SK-MEL-2 melanoma.
Experiment [10] deals with EKVX NSCLC.
The subject of experiment [11] is SN12C renal.
Experiment [12] has as its system TK-10 renal.
Experiment [13] relates to ACHN renal.
The test system of experiment [14] is CAKI-1 renal.
Experiment [15] relates to A498 renal.
Experiment [16] relates to CCRF-CEM leukemia.
Experiment [17] relates to MOLT-4 leukemia.
The test system of experiment [18] is SK-MEL-28 melanoma.
For experiment [19], the system named is UO-31 renal.

For the compound `COC(=O)C(/C(=N/NC(N)=O)C(=O)Nc1ccc(C)cc1)c1nc2ccc([N+](=O)[O-])cc2[nH]c1=O` (stereo not given), in experiment [1], the growth was 61.4% [100 µM] (inactive) and 23.2% [100 µM] (inactive).

As to `Clc1ccc(SSc2ccc(Cl)cc2)cc1`, the growth in experiment [2] was 98.1% (inactive) and 98.2% (inactive); in experiment [3] it was 74.4% (inactive) and 67% (inactive); in experiment [4], 93.7% (inactive) and 89.2% (inactive); in experiment [5], 93.4% (inactive) and 61% (inactive); in experiment [6], 87.3% (inactive) and 46.5% (inactive); in experiment [7] it was 105% (inactive) and 73.3% (inactive). For the same compound, the growth in experiment [1] is 96.9% (inactive) and 95.8% (inactive); in experiment [8] it was 97.6% (inactive) and 7.12% (active); in experiment [9] it was 101% (inactive) and 111% (inactive); in experiment [10] it was 103% (inactive) and 68.6% (inactive); in experiment [11], 97.5% (inactive) and 42.4% (inactive); in [12], 88% (inactive) and 106% (inactive). For the same compound, the growth was 99.4% (inactive) and 99.7% (inactive) in experiment [13]; 95.8% (inactive) and 94.5% (inactive) in experiment [14]; 87.9% (inactive) and 74.6% (inactive) in [15]; 97.9% (inactive) in experiment [16]; 98.6% (inactive) in [17].

As to `NC1N=C(c2ccc(Cl)cc2)C2=C(N1)c1ccccc1CC2` (stereo not given), the growth in experiment [1] is 36.7% [100 µM] (inactive) and -55.8% [100 µM] (active).

Consider `CCn1c2c(c3ccccc3c1=O)C(=O)c1ccccc1-2`, for which the growth in experiment [1] was 62.3% [100 µM] (inactive) and 2.6% [100 µM] (active); in experiment [12], 73.6% [100 µM] (inactive) and -93.6% [100 µM] (active).

On to `CNC(=O)c1cccc(-c2ccc3c(N4CCOC[C@@H]4C)nc(N4CCOC[C@@H]4C)nc3n2)c1`, for which the growth in experiment [2] is 18.3% (inactive) and 1.73% (active); in experiment [3] it was -32.8% (active) and -40.5% (active); in experiment [4] it was 10.2% (inactive) and 8.05% (active); in experiment [5] it was 9.22% (active) and 6.58% (active); in experiment [6] it was 6.6% (active) and 7.98% (active); in [7] it was -38.2% (active) and -49.8% (active). In addition, the growth was -24.9% (active) and -51.8% (active) in [1]; 3.01% (active) and -1.67% (active) in experiment [8]; -15.7% (active) and -26.3% (active) in [18]; -8.99% (active) in experiment [9]; -5% (active) and 2.98% (active) in experiment [10]; 12.5% (inactive) and 5.62% (active) in [11]. In addition, the growth was -3.68% (active) and -24.2% (active) in experiment [19]; 0.741% (active) and -1.46% (active) in experiment [13]; 9.85% (active) and -15.3% (active) in experiment [14]; -35.6% (active) and -37.8% (active) in [15]; 28% (inactive) and 20.3% (inactive) in experiment [16]; 16.8% (inactive) and 8.62% (active) in experiment [17].

Regarding `CCN(CC)CCC(CNc1c2ccc([N+](=O)[O-])cc2nc2cc(OC)c(OC)cc12)c1ccccc1` (stereo not given), the growth in experiment [2] was 3.73% (active) and -97.3% (active); in [3] it was -95.7% (active) and -97.6% (active); in [4], -42.9% (active) and -93.8% (active); in experiment [5] it was -44.7% (active) and -100% (active); in experiment [6], -62.6% (active) and -97.1% (active); in experiment [7], -81.8% (active) and -100% (active). Further, the growth in experiment [1] is -78.6% (active) and -100% (active); in [8], -62.2% (active) and -100% (active); in experiment [9], -11.9% (active) and -77.5% (active); in experiment [10], -23.6% (active) and -87.3% (active); in experiment [11], -27.1% (active) and -91.6% (active); in experiment [19] it was -73.9% (active) and -99.4% (active). The growth in experiment [12] was -4.61% (active) and -89.9% (active); in experiment [13], -58.9% (active) and -76.9% (active); in experiment [14], 8.78% (active) and -76.1% (active); in experiment [15], -16.9% (active); in experiment [16] it was 1.82% (active) and -50.9% (active); in [17], 5.7% (active).

With `NC(=O)CC1OC(=O)Cc2cc3c(c(O)c21)C(=O)c1c(O)cccc1C3=O` (stereo not given), the growth in experiment [1] is 67.9% [100 µM] (inactive).

`Nc1ccc2[nH]c(-c3ccccc3)cc(=O)c2c1`: the growth in experiment [2] is 78.7% (inactive); in experiment [3], 82.4% (inactive); in experiment [4] it was 88.7% (inactive); in [5] it was 72.9% (inactive); in experiment [6], 74.1% (inactive); in experiment [7], 58.2% (inactive). The growth in [1] is 77.6% (inactive); in experiment [18] it was 86.5% (inactive); in experiment [9] it was 78.8% (inactive); in experiment [10], 96.1% (inactive); in [11] it was 98.2% (inactive); in experiment [19], 89.9% (inactive). Also, the growth in experiment [12] is 123% (inactive); in experiment [13], 102% (inactive); in [15] it was 84.2% (inactive); in experiment [16] it was 67.9% (inactive); in experiment [17], 63.8% (inactive).

Turning to `C=C1C2CCC3C4(C)CCCC(C)(C(=O)O)C4CCC3(C2)C1OC(=O)/C(C)=C/C` (stereo not given), the growth in experiment [1] is -47.9% [100 µM] (active) and 42.1% [100 µM] (inactive).

For the compound `O=C(O)COc1cc(-c2ccccc2F)nc2cc3c(cc12)OCO3`, the growth in experiment [1] was 83.2% [100 µM] (inactive) and 64.8% [100 µM] (inactive); in experiment [12], 113% [100 µM] (inactive) and 102% [100 µM] (inactive).

For `Cc1ccc2c(sc(-c3ccc4c(c3)sc(-c3ccc5c(c3)sc(-c3ccc(N(C)C)cc3)[n+]5C)[n+]4C)[n+]2C)c1S(=O)(=O)O` (tested in a mixture with another compound), the growth in [1] is 48.6% [100 µM] (inactive) and 10.5% [100 µM] (inactive); in [12], 106% [100 µM] (inactive) and 47.3% [100 µM] (inactive).

As for `CC1CC2(OC2C)C(=O)OC2CCN(C)C/C=C(/COC(=O)C1(C)O)C2=O` (stereo not given), the growth was 89.6% [100 µM] (inactive) and 94.3% [100 µM] (inactive) in experiment [1]; 97.2% [100 µM] (inactive) and 101% [100 µM] (inactive) in experiment [12].

As to `O=c1c2ccccc2nc(-c2ccccc2)n1/N=C/c1ccccc1[N+](=O)[O-]`, the growth was 54.7% [100 µM] (inactive) and 24.5% [100 µM] (inactive) in experiment [1]; 66.7% [100 µM] (inactive) and 0.136% [100 µM] (active) in experiment [12].

For the compound `COC(=O)C(C(=O)C(=O)NC1Nc2ccc(C)cc2S1)c1nc2ccc(Cl)cc2[nH]c1=O` (stereo not given), the growth in [1] is 77.4% [100 µM] (inactive) and 58.3% [100 µM] (inactive); in experiment [12] it was 113% [100 µM] (inactive) and 71.4% [100 µM] (inactive).

Take `O=C(Nc1cccc(NC(=O)C(=O)C2CCC3=C(Sc4ccccc4N3)C2=O)n1)C(=O)C1CCC2=C(Sc3ccccc3N2)C1=O` (stereo not given): the growth was 50.7% [100 µM] (inactive) and -46.3% [100 µM] (active) in [1]; 103% [100 µM] (inactive) and 15.7% [100 µM] (inactive) in experiment [12].

As for `CN(C)c1ccc(/C=N/n2c(-c3ccccc3)nc3ccccc3c2=O)cc1`, the growth in experiment [1] was 47.5% [100 µM] (inactive) and 13.6% [100 µM] (inactive); in [12], 101% [100 µM] (inactive) and 30.4% [100 µM] (inactive).
